We go through 18 compounds from PubChem BioAssay (NCATS).

One experiment relates to SKOV3. Put plainly: Primary qHTS to identify gynecologic anti-cancer compounds using libraries of approved drugs and bioactive compounds (AID 1345084). Also: % is scaled to controls: 0 for no effect and ±100 for the full control effect; nearly all actives have a fitted effect of over 55% in size. Particulars: Gynecologic cancer cell panel viability, ATPlite luminescence, 48 h; series mostly up to 57.5 µM. Summed up: (§1)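 Five-concentration response, 48 h; readout is ATP-driven luciferase luminescence.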
On the technique in general: qHTS replaces the single test concentration by a dilution series.

In the next experiment the test system is Tov-21-G. The description is as above. The following applies: Gynecologic cancer cell panel viability, ATPlite luminescence, 48 h; series mostly up to 57.5 µM. Summed up: as §1
(In general: ATP-based viability assays read luminescence as a measure of living cells.)

Another experiment concerns Tov112D. The description is as above. Particulars: Gynecologic cancer cell panel viability, ATPlite luminescence, 48 h; series mostly up to 57.5 µM. Summed up: as §1
A short description of experiment [1]: Drug repurposing screens with cells derived from glioblastoma tumor samples (AID 1345199). Also: nearly all actives have a fitted effect of over 40% in size. Also: potency is read from the fitted curve at half-maximal effect. As to activity, negative = cell killing: % is scaled to controls: 0 for no effect and ±100 for the full control effect. The following applies: GBM patient neurospheres viability, ATP luminescence, 48 h. Summed up: (§2)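 Primary testing used CD133+ neurospheres from four GBM patients, seven concentrations, 48 h exposure and ATP-based viability; confirmation added three slower-growing patient lines.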

In a further experiment the test system is astro. The description is as above. Particulars: viability, ATP luminescence, 48 h; series mostly up to 45.9 µM. Put shortly:
as §2

In experiment [2] the target is Nuclear receptor subfamily 1 group I member 2 (Rattus norvegicus) (UniProt Q9R1A7). Put plainly: qHTS assay for small molecule activators of the rat pregnane X receptor (rPXR) signaling pathway (AID 651751; call rule not given here; also: 0% is about no effect). Particulars: rPXR reporter cells, luciferase (One-Glo), 24 h.
Experiment [3] can be described thus: qHTS assay for small molecule activators of the human pregnane X receptor (PXR) signaling pathway (AID 720659; call rule not given here; also: 0% is about no effect).
[4] abbreviates: at 45.9 µM (top of the series), tumour line B.
[5] abbreviates: at 45.9 µM (top of the series), tumour line D.
Where [6] appears, read: at 46 µM (top of the series), tumour line A.
The mark [7] stands for this setting: at 46.1 µM (top of the series), tumour line C.

Each structure is given as a SMILES string. Where “and” joins values, the source holds several entries; their conditions need not be identical. Equal values may be shown once. A number with no mark means an inactive call. Records with an inconclusive call do not appear. Calls of active or inactive are those of the source. Unless noted, calls follow the shape of the dose curve; as a rule, active = well fitted curve in the direction sought with a large enough effect; inconclusive = small, poorly fitted or top-dose-only effect, or another doubt; inactive = no such curve, though single readings can be large; an effect the other way counts as inactive or inconclusive.

Nuclear receptor subfamily 1 group I member 2 (Rattus norvegicus), sequence (Q9R1A7 whole entry, looked up): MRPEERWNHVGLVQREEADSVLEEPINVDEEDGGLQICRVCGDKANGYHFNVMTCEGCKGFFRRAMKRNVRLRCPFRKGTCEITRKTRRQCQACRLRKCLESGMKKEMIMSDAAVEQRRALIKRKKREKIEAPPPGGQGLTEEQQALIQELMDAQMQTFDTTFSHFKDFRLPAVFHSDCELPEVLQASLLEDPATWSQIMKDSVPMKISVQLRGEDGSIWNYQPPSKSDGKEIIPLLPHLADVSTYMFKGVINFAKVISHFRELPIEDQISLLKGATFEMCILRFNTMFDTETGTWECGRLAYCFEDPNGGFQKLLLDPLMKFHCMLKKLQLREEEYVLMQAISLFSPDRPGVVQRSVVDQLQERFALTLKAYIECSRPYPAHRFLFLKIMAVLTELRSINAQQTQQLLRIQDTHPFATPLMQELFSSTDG

As to `C=CCNC(N)=S`, the compound was called inactive (in the experiment on SKOV3; with Tov-21-G; in the experiment on Tov112D; in the experiment with astro; in experiment [3]). Besides, the activity, negative = cell killing in experiment [1] (setting [4]) was -3.35%; in experiment [1] (setting [5]), -8.91%; in experiment [1] (setting [6]) it was -13.7%; in experiment [1] (setting [7]), -3.97%. Also, the max response in experiment [2] was -5.15%.
In the case of `Cc1cc(NC(=O)C2=C(O)c3ccccc3S(=O)(=O)N2C)no1`, the call in the experiment on SKOV3, in the experiment on Tov-21-G, with Tov112D and in the experiment with astro was inactive. The activity, negative = cell killing in experiment [1] (setting [4]) was -5.07%; in experiment [1] (setting [5]), -8.1%; in experiment [1] (setting [7]) it was -15.1%.
In the case of `CC(C)=CCC[C@@](C)(O)[C@H]1CC=C(C)CC1`, the compound was called inactive with SKOV3, with Tov-21-G, with Tov112D and with astro. In addition, the values for the activity, negative = cell killing in experiment [1] (setting [4]), in experiment [1] (setting [5]) and in experiment [1] (setting [7]) were -3.12%, 18.2% and -10.5%, respectively.
With `Cc1cc(O)cc(C)c1Cl`, the result (with SKOV3; in the experiment on Tov-21-G; in the experiment with Tov112D; in the experiment with astro; in experiment [3]) was inactive. Besides, the activity, negative = cell killing in experiment [1] (setting [4]) was 0.561%; in experiment [1] (setting [5]), -6%; in experiment [1] (setting [6]) it was -20%; in experiment [1] (setting [7]), 6.74%. Moreover, in experiment [2], the max response is 1.15%.
Consider `NC(=O)NS(=O)(=O)c1ccc(N)cc1`, for which the outcome in the experiment with SKOV3, with Tov-21-G, with Tov112D and in the experiment with astro was inactive. The activity, negative = cell killing is -9.53% in experiment [1] (setting [4]), 9.92% in experiment [1] (setting [5]), -3.84% in experiment [1] (setting [6]) and 3.57% in experiment [1] (setting [7]).
Take `O=C(O)c1ccccc1OP(=O)(O)O`: the call in the experiment with SKOV3, in the experiment on Tov-21-G, with Tov112D and in the experiment on astro was inactive. The activity, negative = cell killing in experiment [1] (setting [4]) was -8.79%; in experiment [1] (setting [5]), 13.5%; in experiment [1] (setting [6]) it was -28.4%; in experiment [1] (setting [7]), -24.8%.
Regarding `Cc1ccc(C(C)C)c(O)c1`, the call (in the experiment with SKOV3; in the experiment on Tov-21-G; in the experiment on Tov112D; in the experiment with astro; in experiment [3]) was inactive. Besides, the activity, negative = cell killing was -5.11% in experiment [1] (setting [4]), -0.376% in experiment [1] (setting [5]), -10.8% in experiment [1] (setting [6]) and 0.583% in experiment [1] (setting [7]). The max response in experiment [2] was -0.755%.
In the case of `Cc1c(N(C)C)c(=O)n(-c2ccccc2)n1C`, the compound was classed as inactive (in the experiment with SKOV3; with Tov-21-G; in the experiment with Tov112D; in the experiment with astro; in experiment [3]). The activity, negative = cell killing was -5.14% in experiment [1] (setting [4]), -8.5% in experiment [1] (setting [5]), -17.7% in experiment [1] (setting [6]) and -17.7% in experiment [1] (setting [7]). For the same compound, the max response in experiment [2] is -0.504% and 0.241%.
As for `O=C(c1ccccc1)C(O)c1ccccc1` (configuration not stated), the result (in the experiment with SKOV3; with Tov-21-G; in the experiment on Tov112D; in the experiment on astro; in experiment [3]) was inactive. Also, the activity, negative = cell killing is 4.63% in experiment [1] (setting [4]), -16.7% in experiment [1] (setting [5]), -19% in experiment [1] (setting [6]) and -3.13% in experiment [1] (setting [7]). Further, in experiment [2], the max response was 4.81% and 0.908%.
Turning to `O=C(NCN1CCOCC1)c1cnccn1`, the result in the experiment on SKOV3, with Tov-21-G, in the experiment on Tov112D and in the experiment with astro was inactive. Further, the activity, negative = cell killing in experiment [1] (setting [4]) was -3.93%; in experiment [1] (setting [5]), -22.6%; in experiment [1] (setting [6]), -8.03%; in experiment [1] (setting [7]) it was -4.53%.
On to `c1ccc2[nH]ccc2c1`, for which the compound was classed as inactive in the experiment on SKOV3, in the experiment with Tov-21-G, in the experiment with Tov112D and in the experiment with astro. For the same compound, the figures for the activity, negative = cell killing in experiment [1] (setting [4]), in experiment [1] (setting [6]) and in experiment [1] (setting [7]) were -8.88%, -21.8% and 0.178%, respectively.
On to `CC(=O)OCC(COC(C)=O)OC(C)=O`, for which the result (in the experiment on SKOV3; in the experiment on Tov-21-G; in the experiment on Tov112D; in the experiment with astro; in experiment [3]) was inactive. Further, the activity, negative = cell killing is 7.15% in experiment [1] (setting [4]), 15.4% in experiment [1] (setting [5]), -13.4% in experiment [1] (setting [6]) and 1.43% in experiment [1] (setting [7]). Moreover, the max response in experiment [2] was -2.17% and 2.63%.
In the case of `O=C(O)Cc1ccc(CCNS(=O)(=O)c2ccc(Cl)cc2)cc1`, the compound was classed as inactive in the experiment with SKOV3, in the experiment on Tov-21-G, in the experiment on Tov112D and in the experiment on astro. Further, the activity, negative = cell killing in experiment [1] (setting [4]) is -9.63%; in experiment [1] (setting [5]) it was -6.01%.
Turning to `CN(C/C=C/C#CC(C)(C)C)Cc1cccc2ccccc12`, the result with SKOV3, in the experiment with Tov-21-G, in the experiment with Tov112D and in the experiment on astro was inactive. The activity, negative = cell killing in experiment [1] (setting [7]) is -0.19%. The Potency in experiment [1] (tumour line A) is 20 µM (active).
With `CC(=O)Nc1cccc(O)c1`, the compound was called inactive (in the experiment with SKOV3; with Tov-21-G; in the experiment with Tov112D; in the experiment on astro; in experiment [3]). In addition, the activity, negative = cell killing was -7.47% in experiment [1] (setting [4]), -9.18% in experiment [1] (setting [5]) and -17.1% in experiment [1] (setting [7]). For the same compound, the max response in experiment [2] is -4.25%.
Take `CC[C@H](C)[C@H](N)C(=O)O`: the call in the experiment on SKOV3, with Tov-21-G, with Tov112D and in the experiment on astro was inactive. Moreover, the figures for the activity, negative = cell killing in experiment [1] (setting [4]), in experiment [1] (setting [5]) and in experiment [1] (setting [7]) were -7%, 0.894% and 2.32%, respectively.
In the case of `O=C1c2ccccc2S(=O)(=O)N1CCCCN1CCN(c2ncccn2)CC1`, the compound was called inactive in the experiment on SKOV3, with Tov-21-G, with Tov112D and in the experiment with astro. Besides, the activity, negative = cell killing in experiment [1] (setting [4]) is 1.94%; in experiment [1] (setting [5]), -19.1%; in experiment [1] (setting [7]), -25.2%.
In the case of `CCC(C)(CN(C)C)OC(=O)c1ccccc1` (configuration not stated), the outcome in the experiment on SKOV3, in the experiment on Tov-21-G, with Tov112D and in the experiment with astro was inactive. In addition, the activity, negative = cell killing in experiment [1] (at 20 µM (top of the series), tumour line C) was -12.8%; in experiment [1] (at 21.2 µM (top of the series), tumour line B), -2.39%; in experiment [1] (at 21.2 µM (top of the series), tumour line D) it was -5.13%.
